Experimental data: PubChem BioAssay
Calls of active or inactive are those of the source.

How the values were obtained:
[1] = test system: Plasmodium falciparum Sir2 (PF13_0152, Sir2A); assay: Plasmodium falciparum Sir2A binding compounds – biochemical, small-molecule microarray, 635 nm fluorescence, primary screen (AID 1098); details: fluorescence 635 nm, higher = more signal;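 further: score merges spot fluorescence intensity with its signal-to-noise ratio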
[2] = probe aDKK1 binding to arrayed compounds – biochemical, biotinylated probe, 635/667 nm fluorescence, primary screen (AID 1099); details: small-molecule microarray, higher = more signal;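 further: score merges 667nm spot fluorescence with signal to noise across triplicate slides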
[3] = probe aCHRDL2 binding to arrayed compounds – biochemical, biotinylated probe, 635/667 nm fluorescence, primary screen (AID 1100); details: small-molecule microarray, higher = more signal
[4] = change in splice reporter luminescence, either direction, cell-based, HEK293, spliceosome inhibition project, primary screen (AID 1101); details: HEK293 splicing luciferase reporter, 24 h, higher = more signal, called active from +8 up or from −8 down;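 further: HEK293 cells carrying a splicing-competent luciferase reporter gene; test concentration not given here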
[5] = target: Fibroblast growth factor 10 (Homo sapiens) (UniProt O15520); assay: compounds binding fibroblast growth factor 10 – biochemical, small-molecule microarray, 635 nm fluorescence, primary screen (AID 1102); details: FGF10 binding, fluorescence 635 nm, higher = more signal
Chain of Fibroblast growth factor 10 (Homo sapiens) (O15520 whole entry, looked up): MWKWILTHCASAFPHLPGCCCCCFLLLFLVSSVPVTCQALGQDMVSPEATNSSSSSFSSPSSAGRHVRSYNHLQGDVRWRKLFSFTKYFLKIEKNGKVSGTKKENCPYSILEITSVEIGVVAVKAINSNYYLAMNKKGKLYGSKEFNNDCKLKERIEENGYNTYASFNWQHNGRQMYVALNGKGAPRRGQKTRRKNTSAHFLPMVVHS

[6] = test system: glycogen synthase kinase-3 (GSK3A per assay name; protocol says GSK3B); assay: compounds binding glycogen synthase kinase-3 – biochemical, small-molecule microarray, 635 nm fluorescence, GSK3A, primary screen (AID 1103); details: fluorescence 635 nm, higher = more signal; further: the record names both GSK3A and GSK3B
[7] = target: Epidermal growth factor receptor (Homo sapiens) (UniProt P00533); assay: compounds binding epidermal growth factor receptor – biochemical, small-molecule microarray, 635 nm fluorescence, primary screen (AID 1104); details: EGFR binding, higher = more signal;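 further: score merges 667 nm emission intensity with spot signal to noise over triplicate slides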
Chain of Epidermal growth factor receptor (Homo sapiens) (P00533 whole entry, looked up): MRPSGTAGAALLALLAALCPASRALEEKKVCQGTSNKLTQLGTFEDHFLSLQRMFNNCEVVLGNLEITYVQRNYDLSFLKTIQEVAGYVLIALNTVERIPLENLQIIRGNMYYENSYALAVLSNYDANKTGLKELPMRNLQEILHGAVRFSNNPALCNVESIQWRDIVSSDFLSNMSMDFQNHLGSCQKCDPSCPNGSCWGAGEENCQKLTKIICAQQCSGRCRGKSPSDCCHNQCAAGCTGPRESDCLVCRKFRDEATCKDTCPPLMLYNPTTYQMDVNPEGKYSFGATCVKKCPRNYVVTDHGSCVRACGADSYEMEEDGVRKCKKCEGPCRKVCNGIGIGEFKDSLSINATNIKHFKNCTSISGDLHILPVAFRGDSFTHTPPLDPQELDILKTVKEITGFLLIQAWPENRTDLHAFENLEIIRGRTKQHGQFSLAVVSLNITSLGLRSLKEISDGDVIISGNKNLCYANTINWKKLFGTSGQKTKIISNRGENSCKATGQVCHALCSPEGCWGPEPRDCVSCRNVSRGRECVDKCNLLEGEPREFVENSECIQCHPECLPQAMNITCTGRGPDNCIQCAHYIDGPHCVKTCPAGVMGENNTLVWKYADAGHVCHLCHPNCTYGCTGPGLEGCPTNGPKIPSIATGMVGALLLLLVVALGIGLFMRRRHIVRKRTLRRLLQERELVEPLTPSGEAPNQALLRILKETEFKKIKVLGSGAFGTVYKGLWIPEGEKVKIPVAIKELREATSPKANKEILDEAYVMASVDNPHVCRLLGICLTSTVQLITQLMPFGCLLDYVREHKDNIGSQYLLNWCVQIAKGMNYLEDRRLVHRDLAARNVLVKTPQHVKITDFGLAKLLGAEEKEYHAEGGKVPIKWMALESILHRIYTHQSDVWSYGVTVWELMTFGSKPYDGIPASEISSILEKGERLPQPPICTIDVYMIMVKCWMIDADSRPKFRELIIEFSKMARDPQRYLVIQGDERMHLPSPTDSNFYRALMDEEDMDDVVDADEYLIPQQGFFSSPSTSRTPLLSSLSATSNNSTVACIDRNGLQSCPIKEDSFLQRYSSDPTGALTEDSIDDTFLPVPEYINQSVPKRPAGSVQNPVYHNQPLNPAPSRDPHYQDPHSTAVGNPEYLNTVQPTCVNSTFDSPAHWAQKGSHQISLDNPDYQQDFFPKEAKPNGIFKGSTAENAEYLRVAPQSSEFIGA

[8] = target: Follistatin-related protein 3 (Homo sapiens) (UniProt O95633); assay: compounds binding follistatin-related protein 3 – biochemical, small-molecule microarray, 635 nm fluorescence, primary screen (AID 1105); details: FSTL3 binding, higher = more signal;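 further: score merges emission near 667 nm and signal to noise per printed spot across three slides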
Chain of Follistatin-related protein 3 (Homo sapiens) (O95633 whole entry, looked up): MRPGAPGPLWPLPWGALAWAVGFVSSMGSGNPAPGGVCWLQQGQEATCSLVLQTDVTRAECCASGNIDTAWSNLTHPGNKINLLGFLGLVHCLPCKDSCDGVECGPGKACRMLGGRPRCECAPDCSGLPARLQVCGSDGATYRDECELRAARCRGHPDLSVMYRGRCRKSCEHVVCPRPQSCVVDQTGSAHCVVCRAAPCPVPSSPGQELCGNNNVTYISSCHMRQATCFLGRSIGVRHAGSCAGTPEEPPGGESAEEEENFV

[9] = target: Dickkopf-related protein 1 (Homo sapiens) (UniProt O94907); assay: small molecules binding DKK1 protein – biochemical, small-molecule microarray, 635 nm fluorescence scan, primary screen (AID 1106); details: higher = more signal;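 further: score merges emission near 667 nm with signal to noise over three replicate slides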
Chain of Dickkopf-related protein 1 (Homo sapiens) (O94907 whole entry, looked up): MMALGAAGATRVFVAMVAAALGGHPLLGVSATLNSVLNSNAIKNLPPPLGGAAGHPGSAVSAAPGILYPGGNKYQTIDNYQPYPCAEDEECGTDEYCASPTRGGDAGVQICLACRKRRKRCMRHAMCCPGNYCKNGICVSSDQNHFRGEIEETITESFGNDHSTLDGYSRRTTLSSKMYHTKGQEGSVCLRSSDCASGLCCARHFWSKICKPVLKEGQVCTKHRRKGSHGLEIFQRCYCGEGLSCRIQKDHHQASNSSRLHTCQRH

[10] = test system: Inhibin beta A chain (activin A); assay: small molecules binding activin A – biochemical, small-molecule microarray, 635 nm fluorescence scan, primary screen (AID 1107); details: INHBA, higher = more signal;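 further: mouse activin A protein probed at 4.33 µg/mL on printed slides; score merges bound-protein fluorescence near 667 nm with spot signal-to-noise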
[11] = test system: Human papillomavirus type 1a protein E7 (residues 44-93); assay: small molecules binding HPV E7 44-93 – biochemical, small-molecule microarray, residues 44-93, 635 nm fluorescence, primary screen (AID 1108); details: fluorescence 635 nm, higher = more signal;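 further: E7 fragment applied at 1 µg/mL in TBST for 1 h at 4 C; score combines spot fluorescence with its signal to noise ratio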
[12] = hepatitis C replication reporter changes, two-sided – Huh7 cells, luciferase reporter, HCV replication inhibitor project, primary screen (AID 1109); details: Huh7 HCV replicon luciferase reporter, 48 h; higher = more signal;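 further: huh7 hepatoma cells harbouring a luciferase neomycin HCV replicon reporter; luciferase luminescence as measure of HCV replicon replication; test concentration not given here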
[13] = target: Left-right determination factor 2 (Homo sapiens) (UniProt O00292); assay: small molecules binding LEFTY2 protein – biochemical, small-molecule microarray, 635 nm fluorescence scan, primary screen (AID 1110); details: higher = more signal
Chain of Left-right determination factor 2 (Homo sapiens) (O00292 whole entry, looked up): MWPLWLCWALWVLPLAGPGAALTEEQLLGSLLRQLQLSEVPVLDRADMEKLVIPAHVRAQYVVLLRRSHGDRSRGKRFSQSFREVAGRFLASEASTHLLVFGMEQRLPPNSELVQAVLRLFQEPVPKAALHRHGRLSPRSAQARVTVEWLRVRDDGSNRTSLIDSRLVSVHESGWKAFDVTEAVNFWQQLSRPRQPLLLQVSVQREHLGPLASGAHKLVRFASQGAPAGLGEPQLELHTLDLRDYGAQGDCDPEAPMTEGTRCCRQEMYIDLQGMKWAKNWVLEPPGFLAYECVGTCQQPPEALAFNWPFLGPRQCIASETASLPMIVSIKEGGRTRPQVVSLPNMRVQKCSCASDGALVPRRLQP

[14] = target: Calmodulin-1 (Homo sapiens) (UniProt P0DP23); assay: small molecules binding calmodulin-1 with EGTA – biochemical, small-molecule microarray, Cy5-labelled CALM1, profiling panel (AID 1111); details: Cy5-CALM1 binding fluorescence, higher = more signal;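 further: labelled calmodulin applied in Tris saline Tween buffer holding calcium plus EGTA and DTT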
[15] = target: Calmodulin-1 (Homo sapiens) (UniProt P0DP23); assay: small molecules binding Ca-loaded calmodulin-1 – biochemical, small-molecule microarray, Cy5-labelled CALM1, plus calcium, artefact control for SMM control-protein annotation, profiling panel (AID 1112); details: Cy5-CALM1 binding fluorescence, higher = more signal;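 further: score merges spot fluorescence with signal to noise from triplicate slides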
[16] = probe aWnt5a binding to arrayed compounds – biochemical, biotinylated probe, 635/667 nm fluorescence, primary screen (AID 1113); details: small-molecule microarray, higher = more signal;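 further: score merges 667 nm fluorescence intensity with signal-to-noise per printed feature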
[17] = probe aShh binding to arrayed compounds – biochemical, biotinylated probe, 635/667 nm fluorescence, primary screen (AID 1114); details: small-molecule microarray, higher = more signal;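 further: probe is biotin-labelled aShh protein from a stem cell growth factor screen; measures binding of labelled protein to compounds printed on the slide; score merges feature fluorescence at 667 nm with signal-to-noise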
[18] = probe aNog binding to arrayed compounds – biochemical, biotinylated probe, 635/667 nm fluorescence, primary screen (AID 1115); details: small-molecule microarray, higher = more signal;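 further: probe is biotinylated aNog protein used at 0.15 µg/mL for 1 h at 4 C; z-score combines 667 nm fluorescence of each spot with its signal to noise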
[19] = target: Torsin-1A-interacting protein 1 (Homo sapiens) (UniProt Q5JTV8); assay: compound microarray binding of lysate hLAP1 – cell lysate, small-molecule microarray, COS7 lysate, 635/667 nm fluorescence, primary screen (AID 1116); details: 635 nm fluorescence, higher = more signal
Chain of Torsin-1A-interacting protein 1 (Homo sapiens) (Q5JTV8 whole entry, looked up): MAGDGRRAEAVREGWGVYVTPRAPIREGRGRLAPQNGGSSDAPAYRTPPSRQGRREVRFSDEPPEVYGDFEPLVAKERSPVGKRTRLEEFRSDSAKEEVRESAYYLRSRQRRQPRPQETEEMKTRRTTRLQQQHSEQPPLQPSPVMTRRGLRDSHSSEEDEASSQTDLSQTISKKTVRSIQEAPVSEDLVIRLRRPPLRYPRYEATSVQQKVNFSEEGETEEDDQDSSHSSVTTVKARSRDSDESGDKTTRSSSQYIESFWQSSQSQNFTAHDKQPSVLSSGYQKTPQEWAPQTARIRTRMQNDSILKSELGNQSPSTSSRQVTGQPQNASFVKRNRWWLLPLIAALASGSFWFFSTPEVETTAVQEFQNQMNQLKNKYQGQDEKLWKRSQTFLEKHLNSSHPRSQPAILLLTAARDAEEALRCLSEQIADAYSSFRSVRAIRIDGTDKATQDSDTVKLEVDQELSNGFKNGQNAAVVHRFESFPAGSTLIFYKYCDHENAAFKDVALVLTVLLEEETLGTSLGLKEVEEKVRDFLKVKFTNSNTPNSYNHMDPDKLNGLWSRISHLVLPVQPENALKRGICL

[20] = target: Alpha-bungarotoxin (Bungarus multicinctus) (UniProt P60615); assay: compounds binding labelled alpha-BTX control protein – biochemical, small-molecule microarray, Alexa647 label, 635/667 nm fluorescence, artefact control for SMM control protein annotation, profiling panel (AID 1117); details: alpha-BTX-A647 binding fluorescence, higher = more signal
Chain of Alpha-bungarotoxin (Bungarus multicinctus) (P60615 whole entry, looked up): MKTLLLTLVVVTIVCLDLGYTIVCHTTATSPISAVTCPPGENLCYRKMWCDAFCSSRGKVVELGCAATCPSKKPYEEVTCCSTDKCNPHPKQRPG

SMILES	composite z-score [1]	composite z-score [2]	composite z-score [3]	z-score [4]	composite z-score [5]	composite z-score [6]	composite z-score [7]	composite z-score [8]	composite z-score [9]	composite z-score [10]	composite z-score [11]	z-score [12]	composite z-score [13]	composite z-score [14]	composite z-score [15]	composite z-score [16]	composite z-score [17]	composite z-score [18]	composite z-score [19]	composite z-score [20]
N#Cc1ccc(NN2C(C(O)c3ccc(F)cc3)C=CC3C(=O)N(c4ccccc4)C(=O)C32)cc1 (stereo not given)	1.3	0.151	0.581	1.52 (inactive)	-0.286	-0.0563	-0.746	-0.0131	-0.716	0.856	0.771	-0.41	-0.81	2.39	1.04	0.0334	-0.0578	1.83	2.24	1.05
[N-]=[N+]=Nc1ccccc1[C@@H]1OC(c2ccc(OCCCO)cc2)=N[C@]1(Cc1ccccc1)C(=O)NCC(O)CO (stereo not given in full)	1.08	1.33	1.4	-1.37 (inactive)	0.915	-0.216	-0.433	0.18	-0.647	1.09	0.883	-1.34	-0.879	2.21	1.18	0.0189	0.4	-0.4	2.95	2.56
C=CCC(OC(C)=O)[C@@H]1[C@@H](N(Cc2ccc(-c3cccc(C(F)(F)F)c3)o2)C(=O)c2ccc(C)cc2)c2cc(OCCCO)ccc2N1C(=O)c1ccc2ccccc2c1 (stereo not given in full)	0.178	-0.149	0.155	-0.619 (inactive)	0.298	-0.461	-0.0161	0.443	0.217	1.01	-0.191	-0.471	-0.0584	-0.287	-0.208	0.0433	-0.221	-0.347	-0.048	-0.0213
CCCC[C@@H]1C[C@H]1[C@@H](NC(=O)Cc1ccccc1)c1ccc(-c2ccccc2)cc1	-0.146	-0.0423	0.712	-1.26 (inactive)	0.0191	0.117	0.172	0.135	-0.46	0.685	1.24	-0.783	-0.319	0.538	0.588	-0.0276	0.0098	-0.0503	0.487	0.263
O=C1O[C@H](c2ccccc2)[C@H](c2ccccc2)N2[C@H]1[C@@H](C(=O)Nc1nc3ccccc3s1)[C@]1(C(=O)Nc3ccccc31)[C@H]2c1ccc(OCCO)cc1	1.35	0.07	0.341	-0.472 (inactive)	0.841	1.31	0.836	1.36	1.31	0.715	1.36	-2.64	0.807	0.504	-0.302	-0.16	0.0899	-0.411	0.442	1.02
COCCCNC(=O)[C@@]1(Cc2ccccc2CN=[N+]=[N-])N=C(c2ccc(OCCCO)cc2)O[C@H]1c1ccccc1	1.06	0.432	0.825	-0.645 (inactive)	1.31	0.235	-0.331	0.561	-0.497	0.31	1.47	-2.84	-0.0313	1.34	0.475	0.0257	0.313	0.999	1.62	1.52
CCOc1cc(C(O)C2C=CC3C(=O)N(C)C(=O)C3N2Nc2ccccc2)ccc1O (stereo not given)	0.764	0.791	0.0692	0.719 (inactive)	0.736	0.57	0.0228	0.0592	-0.329	0.569	1.24	-0.146	0.0031	0.796	-0.211	-0.0165	-0.155	-0.145	1.92	0.848
COc1ccccc1CN1C(=O)c2ccccc2[C@@]2(Cc3ccccc3N(CC(F)(F)F)C2=O)[C@@H]1c1ccc(CO)cc1	0.144	-0.435	-0.167	1.49 (inactive)	0.507	0.524	0.414	0.614	0.564	1.03	0.802	-0.521	0.244	-0.504	-0.723	0.13	-0.308	1.68	-0.0328	0.118
COc1ccc([Si](C)(C)[C@@H]2[C@@H](CC(=O)N(CCO)Cc3ccccc3)O[C@]3(C(=O)N(c4ccccc4)c4ccccc43)[C@H]2C)cc1	0.908	-0.262	-0.426	-2.14 (inactive)	0.766	0.629	0.954	1.21	0.95	0.872	1.33	-4.59	0.739	0.545	0.0061	-0.0559	-0.135	-0.495	0.395	0.883
COC(=O)Cn1c(C(=O)N(C)C)cc2c1C[C@H]1CN(C(=O)c3ccccc3)[C@@](Cc3ccc(F)cc3)(C(=O)OC)[C@@H]21	0.441	0.903	0.823	-0.233 (inactive)	1.33	-0.367	0.404	0.139	-0.0283	0.65	0.389	0.387	0.484	0.642	0.496	0.328	0.235	0.715	0.768	0.368
CCCC[C@@H]1C[C@H]1[C@@H](NC(=O)c1ccccc1)c1ccc(C(F)(F)F)cc1	-0.829	0.455	0.926	-0.188 (inactive)	-0.896	-1.74	-1.09	-0.683	-0.993	0.986	-1.52	-0.444	-1.06	-0.17	0.87	-0.0084	-0.296	-0.194	-0.309	-0.501
